The source of these data is PubChem BioAssay AID2501 (Southern Research Specialized Biocontainment Screening …, 2010).

In general, IC50 refers to the concentration needed to halve the response being measured. The term inhibition denotes the change of the read-out against control, counted positive when it falls.

About 1,200 (55%) of roughly 2,200 compounds were called active. So high a share suggests a set chosen from earlier hits. The list shows a part of the results. A number with no mark means an inactive call. Cut-off not given; nearly all actives show IC50 up to about 92 µM.

This assay in a line: counter assay for TAg ATPase ADP read-out – biochemical, ADP-Hunter, fluorescence, counter-screen (AID 2501).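 Further: purified T antigen ATPase.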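 On inhibition: 0% = enzyme with vehicle and 100% = reference inhibitor wells; higher means more inhibition.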 Conditions: series mostly up to 100 µM; inhibition: at the top concentration. Background: A counterscreen serves to expose hits that act by an unwanted route or on another target.
Regarding `Nc1ccc(O)c(C(=O)O)c1`, the half-maximal inhibitory concentration (IC50) is 8.29 µM (active).

In the case of `CC1(C)Nc2ccc(O)cc2-c2c1ssc2=S`, the IC50 is 14.6 µM (active). In the case of `C/C(CC(=O)Nc1ccc(N(C)C)cc1)=N\NC(=O)c1cnccn1`, the IC50 was 3.36 µM (active).

As to `CCOc1ccc(C(=O)N(Cc2ccc(OC)cc2)Cc2cc3cc(OC)ccc3[nH]c2=O)cc1`, the “inhibition” value was 1.4%. Regarding `COc1cc([C@@H]2Oc3cc(C4Oc5cc(O)cc(O)c5C(=O)[C@H]4O)ccc3O[C@H]2CO)ccc1O` (some centres not stated), the IC50 was 31.4 µM (active). As to `O=C(OCn1nnc2ccccc2c1=O)c1ccc(O)cc1`, the “inhibition” value was -20.6%.

With `COc1cc(/C=N\Nc2nc(-c3cccs3)c(NC(C)=O)s2)ccc1O`, the IC50 was 4.67 µM (active). On to `Nc1ccc(OCCCc2c(N)nc(N)nc2N)cc1`, for which the IC50 is 6.58 µM (active).

With `C=CCOC(=O)C1=C[C@@H](c2ccc3c(c2)OCO3)C[C@@H](OCCCCO)O1`, the “inhibition” value is 11.6% [at 50 µM].

On to `Cc1ccc(S(=O)(=O)/N=C2/NC(=O)/C(=C\c3ccco3)S2)cc1`, for which the “inhibition” value is -7.12%. Turning to `Cc1cc(C)c2c(=O)n(CC(=O)N3CCC(N4CCCCC4)CC3)sc2n1`, the “inhibition” value is 26.1%.

Consider `Brc1ccc(-c2nn3c(-c4ccco4)nnc3s2)o1`, for which the “inhibition” value was -1.31%. For the compound `COCc1ccc(C(=O)N2CCCC(CCC(=O)NCc3ccccc3F)C2)o1` (configuration not stated), the “inhibition” value was -19.5%. `CN1C(=O)/C(=C/c2ccc(-c3ccccc3[N+](=O)[O-])o2)SC1=Nc1ccc(Cl)c(C(=O)O)c1`: the IC50 was 92.5 µM (active).

`CCN1CCC[C@H]1CNC(=O)c1c(O)c(Cl)cc(Cl)c1OC`: the “inhibition” value is 12.9%. Same read-out and setting: the same measure for `CCCSC1=N/C(=C\C=C\c2ccco2)C(=O)S1`: 13.2%.

Regarding `COC(=O)C1=C(C)N(Cc2ccccc2)C(=NCCCCO)N[C@H]1c1ccccc1`, the “inhibition” value was 25.4%. Same read-out and setting: the same measure for `COc1ccccc1C1/C(=C(/O)c2ccc(C)cc2)C(=O)C(=O)N1CC(C)O` (configuration not stated): -24%.

For `COc1ccc(-c2c(-c3ccc(O)cc3O)n[nH]c2C)cc1OC`, the IC50 is 13.2 µM (active). The same measure, in the same setting: next, `COc1cc(/C=C2\SC(=S)N(C(Cc3ccccc3)C(=O)O)C2=O)ccc1O` (configuration not stated): 6.37 µM (active). On to `CCOc1cc(/C=N/Nc2nc(-c3cccs3)c(NC(C)=O)s2)ccc1O`, for which the half-maximal inhibitory concentration (IC50) is 9.71 µM (active). Regarding `Cc1cc(N/N=C/c2ccc(O)cc2O)nc(N2CCOCC2)n1`, the IC50 was 22.7 µM (active). Consider `O=C1C=CC(=O)N1c1ccc(O)cc1`, for which the “inhibition” value is 29.8%. `CCOC(=O)N1CCN(c2ccc(O)cc2)CC1`: the IC50 was 4.16 µM (active). Consider `CCN(CC(=O)NC(C)C)C(=O)Cc1ccc(C)c(C)c1`, for which the “inhibition” value was 8.8%. As for `CN(C)S(=O)(=O)c1cccc(-n2sc3ccccc3c2=O)c1`, the IC50 is 8.98 µM (active). Still for that read-out and setting: next, `CN(C)c1nn(C(=O)Nc2ccc(Cl)cc2Cl)cc1-c1ccccc1`: 14.8 µM (active); `COc1cccc(-n2c(=O)c3ccccc3n3c(=S)[nH]nc23)c1`: 16.1 µM (active). With `O=Nc1ccc(NOC(=O)c2ccccc2Br)cc1`, the IC50 is 22.1 µM (active). On to `COc1cc(/C=N/NC(=O)c2ccncc2)ccc1O`, for which the IC50 was 3.56 µM (active). Take `O=C1/C(=C\c2ccc(O)c(O)c2)N=C2CCCCCN12`: the IC50 was 4.83 µM (active). Turning to `Cc1ccnc(NC(=S)NC(=O)/C=C/c2ccco2)c1`, the “inhibition” value is 8.26%. On to `COC(=O)CC1SC(=O)NC1=Nc1ccc(O)cc1` (configuration not stated), for which the IC50 was 4.34 µM (active). With `Cc1nnc(SCC(=O)Nc2ccc(N(C)C)cc2)n(N)c1=O`, the IC50 is 5.56 µM (active). Same read-out and setting: next, `O=C1NN(c2ccccc2)C(=O)/C1=C\c1ccc(-c2cc([N+](=O)[O-])ccc2O)o1`: 6.89 µM (active); `Oc1ccc(-c2cn3ccccc3n2)cc1`: 3.69 µM (active); `CCOc1ccccc1NC(=S)N1CCN(c2ccc(O)cc2)CC1`: 6.75 µM (active). Still for that read-out and setting: next, `COc1cc(/C=N/n2nnnc2N)ccc1O`: 2.77 µM (active); `Cc1ccc(Nc2nc(-c3ccc(O)c(O)c3)cs2)nc1`: 8.68 µM (active).

Take `CNC(=O)CS(=O)CC(=O)Nc1cc(OCCOC)c(Cl)cc1Cl` (configuration not stated): the “inhibition” value was -15.2%.

On to `COc1ccc(N2CCC(CNC(=O)Nc3ccccc3)C2)cc1` (configuration not stated), for which the IC50 is 8.01 µM (active). With `CCN(CC)c1ccc(NC(=O)c2cccnc2)c(C)c1`, the IC50 was 6.37 µM (active).

Turning to `Nc1nc(Sc2c([N+](=O)[O-])cc(C(F)(F)F)cc2[N+](=O)[O-])n[nH]1`, the “inhibition” value was 0.27%. Regarding `N#Cc1c(SCC(=O)Nc2nncs2)sc2c(O)cc(=O)[nH]c12`, the “inhibition” value is 17.1%. Take `CN(C)c1ccc(NS(=O)(=O)c2ccc(Cl)cc2)cc1`: the IC50 was 5.63 µM (active). `COc1cc(Cl)ccc1NC(=O)COc1ccccc1C(=O)N1CCN(c2ccc(O)cc2)CC1`: the IC50 is 6.1 µM (active).

Regarding `O=C(COc1cccc(C(F)(F)F)c1)N1CCN(c2ccc(O)cc2)CC1`, the IC50 is 15.1 µM (active).

Consider `COc1cc(-c2nnc(SCc3cc(=O)oc4cc(O)c(O)cc34)o2)cc(OC)c1OC`, for which the IC50 is 11.6 µM (active).

Take `NNC(=O)c1sc2cc(C(F)(F)F)cnc2c1-c1ccccn1`: the “inhibition” value was -6.44%.

As to `Cc1cccc(C2c3[nH]c4ccccc4c3CCN2C(=O)c2nn(C)c(=O)c3ccccc23)n1` (configuration not stated), the “inhibition” value is 16.7%.

As for `CC1C=CCC2C(=O)N(c3cc(Cl)ccc3O)C(=O)C12` (configuration not stated), the “inhibition” value was -8.48%. Consider `CCn1c(/C=C/c2c(C)[nH]c3ccccc23)nc2ccccc2c1=O`, for which the “inhibition” value was -12.5%.
